Screens deposited in PubChem BioAssay by National Center for Advancing Translational Sciences (NCATS).
Hits are enriched below; roughly 19% of the tested compounds scored in any of these assays.
HT1080-NT tox – qHTS for induction of synthetic lethality in tumor cells producing 2HG: qHTS for the HT-1080-NT fibrosarcoma cell line | HT-1080-NT fibrosarcoma viability, CellTiter-Glo ATP luminescence, 48 h | Potency, µM (doses to about 46.1 µM), for inactives: top-dose activity, negative = less viability, actives largely listed as cytotoxic | hit rate 1.6% among 360,000 | AID 686970, 2013;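 further: NT is the 2HG producing partner of a matched IDH1 knockdown line; potency means the concentration at half of the fitted maximal effect; 0% = DMSO-treated cells and -100% = media-only wells without cells; nearly all actives have a fitted effect of over 55% in size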
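HT-1080-NT fibrosarcoma cells (2HG-overproducing), 750 cells/well in RPMI with 5% FBS, dosed after 2 h and incubated 48 h at 37C. CellTiter-Glo luminescence normalized to DMSO and no-cell wells; concentration-response curves fitted and classed.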
TDP1 cell CPT – qHTS for Inhibitors of human tyrosyl-DNA phosphodiesterase 1 (TDP1): qHTS in cells in presence of CPT. chicken DT40 Tdp1-/-;hTDP1 cells + 20 nM CPT, ATP luminescence, 48 h. hit rate 12% among 420,000. Potency, µM (highest dose often 46.2 µM), without a hit: at the top dose activity change, negative = growth inhibition, actives largely listed as inhibitors; further: potency means the concentration at half of the fitted maximal effect; nearly all actives have a fitted effect of over 55% in size
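Cell growth measured by CellTiter-Glo luminescence after a minimum 48 h, 37 C compound exposure with 20 nM CPT in Tdp1-knockout DT40 cells stably expressing hTDP1, seeded 400/well; qHTS titration format.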
IL-1B inflam inh – qHTS for Inhibitors of Inflammasome Signaling: IL-1-beta AlphaLISA Primary Screen; activity change, % at 57.5 µM; hit rate 4.7% among 360,000; THP-1 LPS/ATP IL-1B secretion, AlphaLISA, 16 h; stronger effect = lower value; in the data active means activity change below about -50%; inconclusive means mostly about -30% to -49%
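THP-1 cells pretreated 1 hr with compounds (up to 57.5 uM final), then stimulated with LPS (250 ng/mL final) plus ATP (1.25 mM final); secreted IL-1B measured by AlphaLISA after 16 hr, decreased signal indicating inhibition.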
TDP1 cell noCPT – qHTS for Inhibitors of human tyrosyl-DNA phosphodiesterase 1 (TDP1): qHTS in cells in absence of CPT; DT40 Tdp1-/- hTDP1 cells, no CPT, ATP luminescence, 48 h; Potency, µM (top dose mostly 46.2 µM), for inactives: at the highest dose activity change, negative = growth inhibition, most hits filed as inhibitors; hit rate 15% among 420,000; AID 686978, 2013; further: potency means the concentration at half of the fitted maximal effect; nearly all actives have a fitted effect of over 55% in size
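Compound effects on proliferation are scored in DT40 Tdp1-/-;hTDP1 cells in the absence of CPT. ATP levels (CellTiter-Glo luminescence) are recorded after a ≥48 hr, 37 °C incubation.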
HT1080 IDH1KD tx – qHTS for induction of synthetic lethality in tumor cells producing 2HG: qHTS for the HT-1080-IDH1KD cell line; HT-1080 IDH1 knockdown viability, ATP luminescence, 48 h; Potency, µM (series often up to 46.1 µM), without a hit: at the top dose activity, negative = toxicity, hits mostly cytotoxic; hit rate 2% among 360,000; AID 686971, 2013;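 further: potency means the concentration at half of the fitted maximal effect; 0% = DMSO wells and -100% = cell-free medium wells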
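After a 2 h attachment period, IDH1KD HT-1080 cells took pin-transferred compound for 48 h at 37 °C; ATP-based luminescence after 10 min room-temperature reagent incubation reported viability.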
ELG1 repair inh – qHTS screen for small molecules that inhibit ELG1-dependent DNA repair in human embryonic kidney (HEK293T) cells expressing luciferase-tagged ELG1; HEK293T ELG1-luciferase reporter, luminescence, 16 h; DNA damage induced by 5-fluorouridine; hit rate 2.3% among 330,000; Potency, µM (titrated, usually from 46.1 µM), for inactives: at the highest dose activity change, negative = inhibition, usual class: inhibitors; further: potency means the concentration at half of the fitted maximal effect; nearly all actives have a fitted effect of over 55% in size
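5-Fluorouridine DNA damage + compound/DMSO, 2,000 cells/well, 16 h, 37 °C/5% CO2. ONE-Glo, 30 min RT, luminescence. Readout = decrease in reporter signal.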
* = called active by the depositor; ? = inconclusive; · = no result shown; [ ] = remark or other dose. Unless noted, the call rests on the fitted dose curve; in most records, active means well fitted curve in the direction sought with a large enough effect; inconclusive means small, poorly fitted or top-dose-only effect, or another doubt; inactive means no such curve, though single readings can be large; an effect the other way counts as inactive or inconclusive. Unless noted, on the % scale 0 is the no-effect control and ±100 the full control effect.

SMILES | HT1080-NT tox | TDP1 cell CPT | IL-1B inflam inh | TDP1 cell noCPT | HT1080 IDH1KD tx | ELG1 repair inh
COc1cccc(-c2noc(-c3cc4ccccc4oc3=O)n2)c1OC | · | -7.9% | · | -15.2% | · | ·
Cc1cc(=O)c(C(=O)NCCCc2ccncc2)c2n1-c1ccccc1SC(c1cccs1)C2 (stereo not given) | · | ? | · | -18.8% | · | ·
O=C(NN=Cc1ccc(O)cc1O)c1ccccc1NS(=O)(=O)c1cccs1 | ? | ? | 196.0 | 20.6µM* | ? | -5.1%
COCCCNC(=O)Cn1c(=O)n(Cc2ccc(C(=O)NCCc3ccc(OC)c(OC)c3)cc2)c(=O)c2ccccc21 | 7.1% | 4.5% | 6.7 | ? | 0.0% | ?
O=C(Nc1cc(S(=O)(=O)N2CCOCC2)ccc1N1CCOCC1)c1ccc([N+](=O)[O-])s1 | -13.4%[9.24 µM] | 11.6µM* | ? | 7.31µM* | 4.8% | 20.6µM*
O=C(CCc1ccccc1)N/N=C\c1cc2c(cc1Br)OCO2 | 3.4% | ? | 2.6 | ? | 3.8% | -20.3%
COC(=O)C(CCSC)NC(=O)C1CCN(c2ncnc3c2nc2n3CCCCC2)CC1 (stereo not given) | · | -2.9% | · | -17.2% | · | ·
O=C1C=C(NC2=CC3OC(c4ccccc4)OCC3OC2=O)CCC1 (stereo not given) | -26.4% | 8.2µM* | -117.5* | 9.2µM* | 20.6µM* | 13µM*
Cc1cc(C)nc(NS(=O)(=O)c2ccc(NC(=O)COc3ccc(Cl)cc3C)cc2)n1 | · | ? | · | 18.4µM* | · | ·
CC(SCC(=O)Nc1ccc(F)cc1)c1nc2ccccc2c(=O)[nH]1 (stereo not given) | -7.0% | -18.3% | 3.4 | -7.9% | -8.1% | -3.7%
CCCCCCCCN1C(=O)[C@H](CC(=O)NCCc2ccccc2OC)C[C@@]2(C(=O)OC)CC(C)(C)CC=C12 | ? | 20.6µM* | -23.6 | ? | ? | ·
CC(C)Cn1c(N)c(C(=O)COC(=O)c2ccncc2)c(=O)n(C)c1=O | 0.0% | -20.9% | 7.5 | ? | -1.1% | ?
Cn1c(=O)c2cc(NC(=O)Cc3ccccc3F)ccc2n1-c1ccc(C(C)(C)C)cc1 | ? | 23.1µM* | 0.0 | 16.4µM* | -28.3% | ·
O=C(CCCN1C(=O)c2ccccc2C1=O)Nc1nnc(C2CC2)s1 | 6.5% | 12.7% | 36.1 | -4.4% | 1.2% | 14.9%
CCN(Cc1nc2ccccc2c(=O)[nH]1)C(=O)c1cc2c(s1)CCCCC2 | 2.5% | 14.6µM* | 42.7 | ? | 1.7% | -7.4%
O=C(NCCNC(=O)c1ccc(-c2cc(Cl)ccc2Cl)o1)c1cnccn1 | -3.1% | ? | -8.1 | 20.6µM* | 0.0% | ·
COc1ccc(CNC(=O)c2cnc3sc(N4CCCC4)nn3c2=O)cc1OC | · | 9.2µM* | · | ? | · | ·
CCN(CC)CCN(C(=O)c1ccc2c(c1)OCCO2)c1nc2c(Cl)cccc2s1 | -10.3% | 18.4µM* | -66.0* | ? | -16.7% | -12.1%
COc1ccc(OC)c(NC(=O)CS(=O)(=O)Cc2ccccc2)c1 | 3.3% | -22.5% | 1.2 | 0.5% | 1.2% | -5.3%
COc1ccc(NC(=O)C2CC(=O)OC23CCCCC3)cc1 (stereo not given) | -3.5% | -20.5% | -1.6 | -20.9% | -2.9% | -1.7%
CCc1ccccc1Nc1nc2ccccc2[nH]1 | -20.6% | ? | -5.5 | 14.6µM* | ? | ·
O=S(=O)([N-]c1nc2ccccc2nc1-[n+]1ccc(-c2ccncc2)cc1)c1ccccc1 | 14.4% | 10.2% | 19.2 | 11.9% | 11.1% | ?
COc1ccc(NC(=O)c2c(C)oc3ccc(O)c(CN4CCC(C)CC4)c23)cc1Cl | · | 9.2µM* | · | ? | · | ·
Cc1ccc(S(=O)(=O)Nc2nc3ccccc3nc2NCc2ccco2)cc1 | ? | ? | 13.6 | ? | 10µM* | ?
CCCC[n+]1c(C)sc2ccc(C)cc21 | -4.7% | ? | 7.6 | ? | 7.6% | 6.8%
SMILES | HT1080-NT tox | TDP1 cell CPT | IL-1B inflam inh | TDP1 cell noCPT | HT1080 IDH1KD tx | ELG1 repair inh
CCOc1ccc(-c2c(C)nn3c(C)c(C(=O)Nc4ccccc4C(=O)OC)cnc23)cc1OCC | · | ? | · | -17.4% | · | ·
CC(C)CC(NC(N)=O)C(=O)NCCc1ccc(Cl)cc1 (stereo not given) | 2.4% | -0.6% | 16.3 | -0.9% | 4.7% | -9.6%
NC(=O)c1ccc(NC(=O)COC(=O)C2COc3ccccc3O2)cc1 (stereo not given) | 9.4% | 10.0% | 56.7 | -9.1% | 22.7% | ?
CCc1nnc(N/N=C/c2ccccc2F)n1N | ? | -20.9% | 42.2 | -9.3% | ? | -27.9%
Cc1ccccc1C(=O)N/N=C/c1cccc2ccccc12 | 1.9% | -0.6% | 29.8 | -17.6% | 0.2% | ?
COc1ccc(C2C3=C(N=C4SCC(=O)N42)c2ccccc2CC3)cc1OC (stereo not given) | -25.5% | 14.6µM* | -16.2 | 14.6µM* | -25.7% | -1.2%
COc1ccccc1/C=C/C(=O)Nc1ccc2c(c1)OCCO2 | -23.9% | 8.2µM* | -58.1* | 10.3µM* | ? | ?
CCOc1ccccc1/C=N/Nc1ccc(Cl)nn1 | 3.2% | 4.7% | 27.7 | -21.2% | -7.6% | -0.6%
COc1ccc(C2c3c(-c4ccccc4O)n[nH]c3C(=O)N2CCc2ccccc2)cc1 (stereo not given) | · | ? | · | 16.4µM* | · | ·
